Source: PubChem BioAssay (National Center for Advancing Translational Sciences (NCATS))
ALOX12 inh = Primary qHTS assay for inhibitors of human arachidonate 12S-lipoxygenase (ALOX12): Round 2. Polyunsaturated fatty acid lipoxygenase ALOX12 (Homo sapiens), P18054. purified 12hLO, xylenol orange hydroperoxide absorbance. Potency, µM (top dose mostly 108 µM), for the others: top-dose activity change, negative = inhibition, usual class: inhibitors. 580,000 tested, 1.1% active. AID 1671190, 2021; further: potency means the concentration at half of the fitted maximal effect; on the % scale 0 is the no-effect control and ±100 the full control effect
Target sequence (P18054 whole entry, looked up): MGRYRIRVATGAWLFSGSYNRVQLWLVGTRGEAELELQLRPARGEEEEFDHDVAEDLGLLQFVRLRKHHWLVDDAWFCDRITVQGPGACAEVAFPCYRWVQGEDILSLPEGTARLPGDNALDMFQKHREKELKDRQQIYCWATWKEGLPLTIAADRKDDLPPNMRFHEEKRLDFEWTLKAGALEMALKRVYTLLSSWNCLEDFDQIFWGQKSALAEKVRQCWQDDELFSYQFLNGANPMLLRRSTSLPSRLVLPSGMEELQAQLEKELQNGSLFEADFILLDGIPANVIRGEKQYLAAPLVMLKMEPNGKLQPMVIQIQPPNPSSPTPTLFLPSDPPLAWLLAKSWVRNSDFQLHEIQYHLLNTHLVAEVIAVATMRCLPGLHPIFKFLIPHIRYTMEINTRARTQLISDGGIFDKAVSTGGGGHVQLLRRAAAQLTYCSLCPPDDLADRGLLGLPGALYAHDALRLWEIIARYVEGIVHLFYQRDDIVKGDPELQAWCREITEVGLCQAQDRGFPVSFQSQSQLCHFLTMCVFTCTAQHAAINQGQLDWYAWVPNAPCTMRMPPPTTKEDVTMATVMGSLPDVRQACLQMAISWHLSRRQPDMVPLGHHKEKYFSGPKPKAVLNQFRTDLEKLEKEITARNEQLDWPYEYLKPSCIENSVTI
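Purified human 12hLO at 150 nM in 25 mM Hepes, 0.01% Triton X-100, pH 7.0, preincubated 15 min at room temperature with compound. Reaction started with 40 uM arachidonic acid, 30 min at room temperature. Hydroperoxide measured by Fe-xylenol orange, 573/405 nm absorbance ratio.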
Pol iota inh = qHTS for Inhibitors of Polymerase Iota; Potency, µM (series often up to 115 µM), for inactives: at the top dose activity, negative = inhibition, hits mostly inhibitors; 390,000 tested, 1% active; Pol iota fluorescent replication assay, 10 min; further: potency means the concentration at half of the fitted maximal effect
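Fluorescent replication assay read twice, at 0 min and 10 min after adding 50 nM (final) substrate. Enzyme (10 nM) and compounds were first incubated 15 min at room temperature; enzyme-free buffer wells were negative controls.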
POLB inh = qHTS Assay for Inhibitors of DNA Polymerase Beta; P06746; Pol beta primer extension/strand displacement, fluorescence kinetic; Potency, µM (doses to about 114 µM), without a hit: top-dose activity change, negative = inhibition, usual class: inhibitors; 340,000 tested, 1.3% active; AID 485314, 2010; further: potency means the concentration at half of the fitted maximal effect; on the % scale 0 is the no-effect control and ±100 the full control effect
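10 nM enzyme + cpd, 15 min RT; start with substrate 50 nM final; read 0 min and after 10 min RT. Corrected, normalized data; 4-parameter Hill curve fit.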
Pol kappa inh = qHTS for Inhibitors of Polymerase Kappa | DNA polymerase kappa (Homo sapiens), Q9UBT6 | Potency, µM (highest dose often 107 µM), without a hit: at the highest dose activity, negative = inhibition, actives largely listed as inhibitors | 400,000 tested, 0.53% active | purified Pol kappa, fluorescent DNA synthesis assay, 10 min; further: potency means the concentration at half of the fitted maximal effect; on the % scale 0 is the no-effect control and ±100 the full control effect
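Pol kappa 10 nM + cpd, 15 min RT; start w/ substrate 50 nM final; fluorescence kinetic read, 0 and 10 min. Neg ctrl: buffer, no enzyme.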
POLH inh = qHTS for Inhibitors of Polymerase Eta. AID 588591, 2011. 390,000 tested, 1.2% active. DNA polymerase eta (Homo sapiens), Q9Y253. recombinant Pol eta, fluorescent DNA replication assay. Potency, µM (series often up to 114 µM), without a hit: at the highest dose activity change, negative = inhibition, most hits filed as inhibitors; further: potency means the concentration at half of the fitted maximal effect; on the % scale 0 is the no-effect control and ±100 the full control effect
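Pol eta at 10 nM preincubated with compounds 15 min at room temperature; reaction started with fluorescent substrate (50 nM final) and read kinetically at 0 and 10 min.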
PI5P4K alpha inh = qHTS for Inhibitors of phosphatidylinositol 5-phosphate 4-kinase (PI5P4K) | Phosphatidylinositol 5-phosphate 4-kinase type-2 alpha (Homo sapiens), P48426 | PI5P4Kalpha enzyme, ADP-Glo luminescence, 60 min; stronger effect = lower value | max response, % | 330,000 tested, 1.2% active | AID 652105, 2013; active means max response of -50% or lower; inconclusive means between -30% and -50%; inactive means -30% or higher; further: value at the top dose of about 77 µM; on the % scale 0 is the no-effect control and ±100 the full control effect
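Enzyme plus substrate dispensed, test compounds pinned in, then ATP (5 microM final) added. After 60 min at RT, ADP-Glo reagent 1 for 45 min and reagent 2 for 30 min preceded luminescence imaging.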
Starred values were filed as active, the others as inactive; ? = inconclusive; . = no result given; ! = not confirmed by another sample; [ ] = another dose, or the depositor's remark. Only some compounds are listed: those with a hit (about 2.9% of all), similar ones and a draw of the others. Unless noted, the call rests on the fitted dose curve; in most records, active means well fitted inhibition curve with a large enough effect; inconclusive means small, poorly fitted or top-dose-only effect, or another doubt; inactive means no such curve, though single readings can be large or run the other way.

SMILES	ALOX12 inh	Pol iota inh	POLB inh	Pol kappa inh	POLH inh	PI5P4K alpha inh
CSc1nc(SCC(=O)NCc2ccco2)c2c3c(sc2n1)CN(C)CC3	12%	-8%	.	-23%	?	-4
NC1=NC(=O)/C(=C/c2cc(Br)c(O)c(Br)c2)S1	-4%	?	29%	-41%	-14%	-89*
Cc1cc(C(F)(F)F)c2c(n1)sc1c(O)cc(=O)[nH]c12	-9%	3.2µM*	-10%	71µM*	-14%	.
Cc1cccc(NC(=O)C(C#N)=C2CCCCC2)c1	29%	.	.	.	.	.
COC(=O)c1cc(COC(=O)c2cccnc2SC)oc1C	40µM*	8%	-15%	-9%	-1%	1
CCOC(=O)C1=C(C)N=c2s/c(=C/c3ccccc3)c(=O)n2C1c1ccc(OC)c(OC)c1 (configuration not stated)	1%	14%	28%	-4%	-14%	-3
O=c1c2ccccc2cnn1Cc1coc(-c2ccc(Cl)cc2)n1	-2%	.	.	.	.	.
Cc1c(C)n(Cc2ccncc2)c2ncn3nc(Cc4ccccc4)nc3c12	-13%	.	.	.	.	.
O=C1CSC(=S)N1Nc1ccccc1	-7%	32µM*	.	-6%	-9%	-21
C/C(=N\NC(=O)Cc1cccn1C)c1ccco1	0%	-23%	2%	-19%	-6%	-8
Cc1cccc(N(C)S(=O)(=O)c2ccc3c(c2)C(C)(C)C(=O)N3C)c1	44%	?	22µM*	?	?	-19
COc1ccc(NC(=O)C2=C(C)Nc3ncnn3C2c2ccc[nH]2)cc1 (configuration not stated)	-11%	?	79µM*	5%[60.1 µM]	?	.
NC(=O)Cc1nc(-c2ccc(F)cc2)cs1	-6%	-4%	71%	4%	-18%	4
CCCCN(Cc1ccccc1)c1ccc(NS(=O)(=O)c2ccc(F)cc2)cc1C(=O)O	4µM*	.	.	.	.	.
CC(=O)c1cccc(NC(=O)Cc2cccs2)c1	-28%	-18%	32µM*	?	?	.
COc1cc(/C=N/NC(=O)c2ccc(CSc3nc4ccccc4[nH]3)cc2)cc(OC)c1OC	13%	?	10µM*	?	?	-6
COc1cc(C(=O)NS(=O)(=O)c2ccccc2C)ccc1Cc1cn(C)c2ccc(NC(=O)OC3CCCC3)cc12	3%[57.4 µM]	.	56µM*	?	.	.
Oc1ccc(/C=N/NC(=S)NCc2ccco2)cc1	-19%	23%	12%	-2%	-20%	-13
CSCc1ccc(C(=O)Nc2cccc(F)c2)o1	-4%	.	.	.	.	.
Cc1cc(C)c2c(CN3CCCCC3)cc(=O)oc2c1	27%	108%	9%	0%	-21%	4
CC(=O)Oc1c(Br)cc(N(C(C)=O)S(=O)(=O)c2ccccc2)c2ccccc12	13µM*	?	-19%	-20%	4%	-4
CC(C)(C)c1ccc(Oc2ccc(NC(=O)CCC(=O)O)cc2)cc1	1%	.	.	.	.	.
Cc1cccc(C(=O)NC2CCC(C(F)(F)F)CC2)n1 (configuration not stated)	45%	.	.	.	.	.
COc1ccc(N(C(=O)c2snc(C(N)=O)c2N)C(C(=O)NC2CCCCC2)c2ccc(F)cc2)c(OC)c1 (configuration not stated)	?	?	79µM*	-3%	22µM*	1
O=C(CSc1nnc(NC(=O)c2ccccc2Cl)s1)Nc1ccc2c(c1)oc1ccccc12	-23%	.	32µM*	.	.	.
SMILES	ALOX12 inh	Pol iota inh	POLB inh	Pol kappa inh	POLH inh	PI5P4K alpha inh
Cc1cccc2[nH]cc(C(=O)/C(C#N)=C\c3ccc(C#N)cc3)c12	-55%	.	.	.	.	.
CN(C)c1ccc(CN2CCC3(CC2)COc2ccccc2C(=O)N3)cc1	40µM*	.	.	.	.	.
CC(=O)c1ccc(NC(=O)CSCc2ccc(Cl)cc2Cl)cc1	6%	.	.	.	.	.
O=C(O)c1cccc(NC(=S)N/N=C/c2cccc(O)c2)c1	?	51%	2%	-11%	-19%	-4
Nc1nccnc1C(=O)NCCNc1ncccn1	1%	.	.	.	.	.
Cc1ccc(C(=O)Nc2ccc(O)c(C(=O)O)c2)o1	5%	9%	?	-31%	14µM*	-22
CN1CCC(N2CCN(c3cccc(C(F)(F)F)c3)CC2)CC1	?	35µM*	2%	1%	-8%	.
CC(=NNC(=O)c1ccc(NS(=O)(=O)c2ccc(Br)cc2)cc1)c1cccnc1	-21%	72%	.	-1%	-10%	-53*
COc1ccc(C2C(C(=O)c3ccco3)=C(O)C(=O)N2CC2CCCO2)cc1OC (configuration not stated)	?	-1%	32%	-5%	-1%	-4
CCCCC1=CC2=CC(=O)C(C)(OC(=O)CC)C(=O)C2=CN1CCc1c[nH]c2ccccc12 (configuration not stated)	?	37%	18%	-10%	1%	-27
Cc1nc2nc(N(Cc3ccccc3)C(=O)c3ccco3)[nH]n2c(=O)c1C	-1%	.	.	.	.	.
Fc1ccc(Oc2ccc3nnc(-c4ccccc4)n3n2)cc1	2%	.	.	.	.	.
CCOc1ccccc1Oc1c(C)oc2cc(OCC(=O)O)ccc2c1=O	1%	.	.	.	.	.
CCOC(=O)c1sc(NC(=O)c2nc3nc(C)cc(C(F)F)n3n2)c(C(=O)OC(C)C)c1C	-20%	-17%	-10%	-20%	89µM*	.
CCN(CC)S(=O)(=O)c1cccc(C(=O)N/N=C/c2cccc(O)c2O)c1	-16%	20µM*	8%	-42%	-5%	-13
C[C@@H](CC(=O)O)[C@@H](N)C(=O)O	20µM*!	.	.	4%[19.4 µM]	.	.
O=C(CSc1ccc(Br)c2cccc(Cl)c12)Nc1ccc(S(=O)(=O)Nc2nccs2)cc1	12%	?	50µM*	?	45µM*	?
C/C(=N\NC(=S)NCc1ccccc1)c1ccc2c(c1)OCCO2	35µM*	5%	9%	-13%	?	-6
COc1ccc2nc3cccc(OC)c3nc2c1	-28%	49%	40µM*	-14%	?	-7
CC(C)=C1C(=O)NN(c2cccc(Cl)c2)C1=O	?	152%	-3%	-24%	-9%	-15
O=C(Cc1cccs1)N=Nc1c(O)[nH]c2ccccc12	9%	-15%	4%	-15%	-22%	-25
CC(C)C[C@@H](NC(=O)C1=C[C@@H](NS(=O)(=O)c2cccc(C(F)(F)F)c2)[C@@H](O)[C@H](O)C1)C(N)=O	40µM*	.	.	.	.	.
CCCCOC(=O)CCCCCCCCC(=O)OCCCC	5%[22.9 µM]	.	.	.	.	.
COc1ccc(-c2cnc3c(NC=O)cc(-c4ccoc4)cn23)cc1OC	5µM*	.	.	.	.	?
Cc1ccc(-c2cnc(CCC(=O)Nc3ccc(F)c(F)c3)o2)cc1C	-9%	.	.	.	.	.
